In the supplement of paper PMC11732987, “Enantioselective OTUD7B fragment discovery through chemoproteomics screening and high-throughput optimisation” (Communications Chemistry, 2025):

Columns and labels:
Assay in all cases: log2 ratio of Biotin-Ahx-Ub-VS probe labelling (fragment/DMSO); higher = less target engagement (more negative = stronger competition), active = hit call of the paper (q ≤ 0.05, log2 ratio ≤ -1)
Details in all cases: compound concentration: 200 uM; treatment time: 3 h
USP42 = molecular target: T1, USP42 (UniProt Q9H9J4)
T1 sequence (whole entry): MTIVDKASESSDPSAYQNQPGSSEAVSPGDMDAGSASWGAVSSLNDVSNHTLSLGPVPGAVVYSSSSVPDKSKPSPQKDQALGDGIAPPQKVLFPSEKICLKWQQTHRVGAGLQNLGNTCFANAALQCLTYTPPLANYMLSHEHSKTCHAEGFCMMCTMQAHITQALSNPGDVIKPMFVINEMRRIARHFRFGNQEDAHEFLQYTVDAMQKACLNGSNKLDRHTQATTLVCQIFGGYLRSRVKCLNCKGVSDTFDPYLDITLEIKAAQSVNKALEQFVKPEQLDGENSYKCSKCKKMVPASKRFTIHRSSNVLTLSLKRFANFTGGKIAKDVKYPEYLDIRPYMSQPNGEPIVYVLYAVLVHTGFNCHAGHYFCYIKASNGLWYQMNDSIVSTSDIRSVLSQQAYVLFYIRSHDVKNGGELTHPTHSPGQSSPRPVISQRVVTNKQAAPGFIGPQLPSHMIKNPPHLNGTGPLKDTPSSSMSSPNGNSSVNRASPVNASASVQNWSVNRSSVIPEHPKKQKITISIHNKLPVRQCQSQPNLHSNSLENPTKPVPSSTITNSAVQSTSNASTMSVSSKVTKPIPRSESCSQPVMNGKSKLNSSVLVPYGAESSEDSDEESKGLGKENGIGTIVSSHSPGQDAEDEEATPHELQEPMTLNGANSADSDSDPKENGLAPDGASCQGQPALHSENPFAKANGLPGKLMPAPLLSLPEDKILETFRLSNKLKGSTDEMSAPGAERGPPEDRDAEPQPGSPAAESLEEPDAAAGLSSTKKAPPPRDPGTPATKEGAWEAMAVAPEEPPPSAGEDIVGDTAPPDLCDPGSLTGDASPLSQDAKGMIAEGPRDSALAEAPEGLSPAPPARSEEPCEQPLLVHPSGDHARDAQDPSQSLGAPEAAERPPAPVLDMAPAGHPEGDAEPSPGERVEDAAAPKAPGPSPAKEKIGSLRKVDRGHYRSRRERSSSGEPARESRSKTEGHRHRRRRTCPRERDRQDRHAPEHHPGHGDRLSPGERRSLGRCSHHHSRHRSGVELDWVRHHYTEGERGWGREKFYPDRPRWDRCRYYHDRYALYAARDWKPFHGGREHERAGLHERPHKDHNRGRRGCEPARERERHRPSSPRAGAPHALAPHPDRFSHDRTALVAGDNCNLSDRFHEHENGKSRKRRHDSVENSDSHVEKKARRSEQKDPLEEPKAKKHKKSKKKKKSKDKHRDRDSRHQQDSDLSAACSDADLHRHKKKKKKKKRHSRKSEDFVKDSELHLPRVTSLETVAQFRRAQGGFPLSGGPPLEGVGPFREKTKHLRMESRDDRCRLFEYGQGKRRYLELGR
Outline: (§1)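 Triplicate samples of HEK293T lysate, 495 µg each, received fragment at 200 µM or vehicle for 3 h, followed by Biotin-Ahx-Ub-VS (0.5 µM final) for 1 h. After NeutrAvidin enrichment of labelled DUBs and LysC/trypsin digestion, peptides were run by diaPASEF LC-MS/MS. The values are average log2 fragment/vehicle ratios from global-median-normalised Spectronaut label-free quantities, tested by unpaired t-test on proteins having ≥2 unique peptides.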

USP46 = USP46 (UniProt P62068)
USP46, sequence (P62068 whole entry): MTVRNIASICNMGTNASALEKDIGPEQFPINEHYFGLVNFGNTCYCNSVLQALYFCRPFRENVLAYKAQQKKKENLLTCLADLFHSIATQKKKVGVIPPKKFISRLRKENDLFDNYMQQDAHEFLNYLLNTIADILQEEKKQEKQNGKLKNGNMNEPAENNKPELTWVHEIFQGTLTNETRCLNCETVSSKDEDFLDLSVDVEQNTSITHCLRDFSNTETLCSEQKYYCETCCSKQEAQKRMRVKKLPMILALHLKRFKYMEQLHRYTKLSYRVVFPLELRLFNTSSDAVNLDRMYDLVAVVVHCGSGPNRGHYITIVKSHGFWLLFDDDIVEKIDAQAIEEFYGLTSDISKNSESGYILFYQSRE
Outline: as §1

USP47 = molecular target: T2, USP47 (UniProt Q96K76)
T2 sequence (whole entry): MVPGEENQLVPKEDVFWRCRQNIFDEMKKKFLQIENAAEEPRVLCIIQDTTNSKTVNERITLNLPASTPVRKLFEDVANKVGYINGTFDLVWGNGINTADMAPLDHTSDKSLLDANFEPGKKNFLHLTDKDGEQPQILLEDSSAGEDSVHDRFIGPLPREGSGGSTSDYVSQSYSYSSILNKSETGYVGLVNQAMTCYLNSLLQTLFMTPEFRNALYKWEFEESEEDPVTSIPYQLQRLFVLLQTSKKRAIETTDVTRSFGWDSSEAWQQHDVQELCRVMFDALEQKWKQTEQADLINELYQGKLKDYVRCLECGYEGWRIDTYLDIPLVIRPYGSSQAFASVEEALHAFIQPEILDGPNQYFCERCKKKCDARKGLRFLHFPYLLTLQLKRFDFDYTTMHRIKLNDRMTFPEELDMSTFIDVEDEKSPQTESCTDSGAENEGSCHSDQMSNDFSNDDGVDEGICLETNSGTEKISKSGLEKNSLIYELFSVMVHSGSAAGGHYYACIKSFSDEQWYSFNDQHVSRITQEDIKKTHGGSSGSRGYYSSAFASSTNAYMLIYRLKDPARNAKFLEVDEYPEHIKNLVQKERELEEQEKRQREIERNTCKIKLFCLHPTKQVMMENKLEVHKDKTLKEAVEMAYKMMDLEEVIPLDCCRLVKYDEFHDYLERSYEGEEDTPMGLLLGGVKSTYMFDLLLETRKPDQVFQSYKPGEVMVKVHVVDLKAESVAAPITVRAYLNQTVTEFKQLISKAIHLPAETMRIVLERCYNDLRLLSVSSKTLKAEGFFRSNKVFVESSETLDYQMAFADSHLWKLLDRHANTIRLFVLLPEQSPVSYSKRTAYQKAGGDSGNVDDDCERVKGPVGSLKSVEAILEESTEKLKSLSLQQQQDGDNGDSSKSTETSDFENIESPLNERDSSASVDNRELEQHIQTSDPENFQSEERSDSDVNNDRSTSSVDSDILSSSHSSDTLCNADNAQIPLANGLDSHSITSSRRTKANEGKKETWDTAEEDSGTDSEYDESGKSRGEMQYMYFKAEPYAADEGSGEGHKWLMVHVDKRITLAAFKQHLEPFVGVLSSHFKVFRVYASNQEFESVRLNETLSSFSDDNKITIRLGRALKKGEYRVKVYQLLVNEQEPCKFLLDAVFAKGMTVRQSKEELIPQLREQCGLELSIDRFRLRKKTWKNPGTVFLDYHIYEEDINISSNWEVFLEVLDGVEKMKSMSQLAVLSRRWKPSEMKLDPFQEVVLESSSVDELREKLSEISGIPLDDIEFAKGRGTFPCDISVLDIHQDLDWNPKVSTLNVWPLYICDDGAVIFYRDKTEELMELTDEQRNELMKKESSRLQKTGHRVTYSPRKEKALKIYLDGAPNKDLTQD
Outline: as §1

USP48 = molecular target: T3, USP48 (UniProt Q86UV5)
T3 sequence (whole entry): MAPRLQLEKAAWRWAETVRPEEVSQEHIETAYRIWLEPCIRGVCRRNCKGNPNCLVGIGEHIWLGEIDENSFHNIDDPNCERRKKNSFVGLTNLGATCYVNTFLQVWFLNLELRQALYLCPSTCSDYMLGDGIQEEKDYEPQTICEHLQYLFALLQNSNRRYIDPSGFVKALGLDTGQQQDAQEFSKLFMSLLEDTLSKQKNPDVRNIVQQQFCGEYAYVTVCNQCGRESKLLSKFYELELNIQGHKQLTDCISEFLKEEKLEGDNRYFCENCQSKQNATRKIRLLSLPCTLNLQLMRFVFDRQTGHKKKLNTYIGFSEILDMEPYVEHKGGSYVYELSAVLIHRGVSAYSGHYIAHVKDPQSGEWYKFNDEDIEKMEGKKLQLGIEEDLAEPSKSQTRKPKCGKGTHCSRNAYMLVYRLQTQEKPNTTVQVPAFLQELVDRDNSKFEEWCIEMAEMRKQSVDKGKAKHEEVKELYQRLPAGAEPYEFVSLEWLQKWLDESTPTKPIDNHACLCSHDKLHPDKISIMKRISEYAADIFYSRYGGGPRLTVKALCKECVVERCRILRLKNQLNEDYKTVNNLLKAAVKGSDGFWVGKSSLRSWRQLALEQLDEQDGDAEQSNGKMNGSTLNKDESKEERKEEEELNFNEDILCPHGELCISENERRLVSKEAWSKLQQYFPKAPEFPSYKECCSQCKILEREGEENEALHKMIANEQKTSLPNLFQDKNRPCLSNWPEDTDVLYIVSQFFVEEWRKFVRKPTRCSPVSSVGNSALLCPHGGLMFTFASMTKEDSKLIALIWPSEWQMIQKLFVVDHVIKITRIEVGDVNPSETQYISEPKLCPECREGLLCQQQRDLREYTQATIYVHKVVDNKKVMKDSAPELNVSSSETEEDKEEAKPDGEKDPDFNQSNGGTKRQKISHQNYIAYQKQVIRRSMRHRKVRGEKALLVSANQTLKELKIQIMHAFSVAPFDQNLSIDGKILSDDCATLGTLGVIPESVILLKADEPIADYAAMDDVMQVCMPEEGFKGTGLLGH
Outline: as §1

USP5 = molecular target: T4, USP5 (UniProt P45974)
T4 sequence (whole entry): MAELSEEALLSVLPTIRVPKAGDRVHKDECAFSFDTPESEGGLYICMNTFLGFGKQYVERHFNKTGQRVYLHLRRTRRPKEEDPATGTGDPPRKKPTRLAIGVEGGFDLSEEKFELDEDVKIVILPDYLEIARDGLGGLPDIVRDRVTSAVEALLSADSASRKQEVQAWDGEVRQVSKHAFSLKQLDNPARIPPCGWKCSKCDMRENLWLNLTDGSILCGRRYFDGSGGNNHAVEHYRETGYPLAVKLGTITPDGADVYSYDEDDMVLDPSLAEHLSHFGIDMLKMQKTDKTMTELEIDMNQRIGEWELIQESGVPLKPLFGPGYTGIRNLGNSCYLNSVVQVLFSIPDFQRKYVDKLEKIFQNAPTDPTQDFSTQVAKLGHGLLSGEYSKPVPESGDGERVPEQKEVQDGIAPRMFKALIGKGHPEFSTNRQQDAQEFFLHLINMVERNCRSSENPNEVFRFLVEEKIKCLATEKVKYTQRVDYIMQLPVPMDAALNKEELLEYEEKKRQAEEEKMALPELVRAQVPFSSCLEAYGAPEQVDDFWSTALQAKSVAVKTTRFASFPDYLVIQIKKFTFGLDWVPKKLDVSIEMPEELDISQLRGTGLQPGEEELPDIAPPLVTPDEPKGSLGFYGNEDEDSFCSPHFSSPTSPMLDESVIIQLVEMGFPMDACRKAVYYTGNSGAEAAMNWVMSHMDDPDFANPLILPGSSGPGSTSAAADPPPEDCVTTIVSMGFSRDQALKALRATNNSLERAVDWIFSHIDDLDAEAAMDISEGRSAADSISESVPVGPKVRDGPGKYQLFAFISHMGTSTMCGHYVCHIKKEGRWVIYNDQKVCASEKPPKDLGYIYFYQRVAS
Outline: as §1

USP54 = USP54 (UniProt Q70EL1)
USP54, sequence (Q70EL1 whole entry): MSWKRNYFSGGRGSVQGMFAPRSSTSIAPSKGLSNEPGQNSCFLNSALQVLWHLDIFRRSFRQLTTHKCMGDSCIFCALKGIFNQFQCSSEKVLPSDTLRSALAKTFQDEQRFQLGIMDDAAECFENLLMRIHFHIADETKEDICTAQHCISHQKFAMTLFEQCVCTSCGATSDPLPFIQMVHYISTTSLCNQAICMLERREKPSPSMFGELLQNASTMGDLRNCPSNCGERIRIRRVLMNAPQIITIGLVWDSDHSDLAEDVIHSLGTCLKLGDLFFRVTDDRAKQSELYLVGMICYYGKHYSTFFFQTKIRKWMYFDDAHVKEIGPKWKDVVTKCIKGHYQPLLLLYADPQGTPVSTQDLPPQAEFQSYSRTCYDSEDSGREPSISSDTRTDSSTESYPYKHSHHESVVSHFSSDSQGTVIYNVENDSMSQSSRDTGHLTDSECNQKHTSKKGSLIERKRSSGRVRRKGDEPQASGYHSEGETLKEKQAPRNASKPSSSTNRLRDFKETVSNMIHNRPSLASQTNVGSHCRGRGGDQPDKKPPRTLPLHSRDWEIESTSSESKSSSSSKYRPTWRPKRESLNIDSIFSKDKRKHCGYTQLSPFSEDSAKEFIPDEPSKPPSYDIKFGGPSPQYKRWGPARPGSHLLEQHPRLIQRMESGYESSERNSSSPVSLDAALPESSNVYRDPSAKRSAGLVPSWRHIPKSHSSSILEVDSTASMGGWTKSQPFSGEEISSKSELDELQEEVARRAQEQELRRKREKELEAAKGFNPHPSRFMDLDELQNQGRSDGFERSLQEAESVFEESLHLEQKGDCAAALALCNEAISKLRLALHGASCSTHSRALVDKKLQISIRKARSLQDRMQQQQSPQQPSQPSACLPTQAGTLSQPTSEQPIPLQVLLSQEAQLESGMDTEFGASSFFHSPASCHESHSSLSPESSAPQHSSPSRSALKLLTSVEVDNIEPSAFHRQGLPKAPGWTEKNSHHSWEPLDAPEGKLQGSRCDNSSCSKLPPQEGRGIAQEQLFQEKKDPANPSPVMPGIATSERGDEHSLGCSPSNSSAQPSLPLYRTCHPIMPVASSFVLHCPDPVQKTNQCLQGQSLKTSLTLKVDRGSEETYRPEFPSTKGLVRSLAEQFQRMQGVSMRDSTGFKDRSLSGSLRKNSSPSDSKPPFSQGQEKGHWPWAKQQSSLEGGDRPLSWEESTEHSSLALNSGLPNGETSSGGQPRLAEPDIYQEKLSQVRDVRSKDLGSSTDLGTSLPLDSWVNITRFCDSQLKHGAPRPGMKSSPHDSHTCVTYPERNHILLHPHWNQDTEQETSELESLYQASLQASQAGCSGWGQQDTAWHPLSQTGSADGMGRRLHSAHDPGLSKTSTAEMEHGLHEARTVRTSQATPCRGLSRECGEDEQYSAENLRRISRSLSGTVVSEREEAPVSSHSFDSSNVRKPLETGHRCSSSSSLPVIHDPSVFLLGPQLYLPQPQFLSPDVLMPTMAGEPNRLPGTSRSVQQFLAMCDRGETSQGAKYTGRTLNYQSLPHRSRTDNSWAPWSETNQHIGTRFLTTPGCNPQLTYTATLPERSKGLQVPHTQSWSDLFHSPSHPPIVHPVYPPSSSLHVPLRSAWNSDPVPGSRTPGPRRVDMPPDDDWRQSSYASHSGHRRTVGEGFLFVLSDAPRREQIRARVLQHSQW
Outline: as §1

USP7 = USP7 (UniProt Q93009)
USP7, sequence (Q93009 whole entry, looked up): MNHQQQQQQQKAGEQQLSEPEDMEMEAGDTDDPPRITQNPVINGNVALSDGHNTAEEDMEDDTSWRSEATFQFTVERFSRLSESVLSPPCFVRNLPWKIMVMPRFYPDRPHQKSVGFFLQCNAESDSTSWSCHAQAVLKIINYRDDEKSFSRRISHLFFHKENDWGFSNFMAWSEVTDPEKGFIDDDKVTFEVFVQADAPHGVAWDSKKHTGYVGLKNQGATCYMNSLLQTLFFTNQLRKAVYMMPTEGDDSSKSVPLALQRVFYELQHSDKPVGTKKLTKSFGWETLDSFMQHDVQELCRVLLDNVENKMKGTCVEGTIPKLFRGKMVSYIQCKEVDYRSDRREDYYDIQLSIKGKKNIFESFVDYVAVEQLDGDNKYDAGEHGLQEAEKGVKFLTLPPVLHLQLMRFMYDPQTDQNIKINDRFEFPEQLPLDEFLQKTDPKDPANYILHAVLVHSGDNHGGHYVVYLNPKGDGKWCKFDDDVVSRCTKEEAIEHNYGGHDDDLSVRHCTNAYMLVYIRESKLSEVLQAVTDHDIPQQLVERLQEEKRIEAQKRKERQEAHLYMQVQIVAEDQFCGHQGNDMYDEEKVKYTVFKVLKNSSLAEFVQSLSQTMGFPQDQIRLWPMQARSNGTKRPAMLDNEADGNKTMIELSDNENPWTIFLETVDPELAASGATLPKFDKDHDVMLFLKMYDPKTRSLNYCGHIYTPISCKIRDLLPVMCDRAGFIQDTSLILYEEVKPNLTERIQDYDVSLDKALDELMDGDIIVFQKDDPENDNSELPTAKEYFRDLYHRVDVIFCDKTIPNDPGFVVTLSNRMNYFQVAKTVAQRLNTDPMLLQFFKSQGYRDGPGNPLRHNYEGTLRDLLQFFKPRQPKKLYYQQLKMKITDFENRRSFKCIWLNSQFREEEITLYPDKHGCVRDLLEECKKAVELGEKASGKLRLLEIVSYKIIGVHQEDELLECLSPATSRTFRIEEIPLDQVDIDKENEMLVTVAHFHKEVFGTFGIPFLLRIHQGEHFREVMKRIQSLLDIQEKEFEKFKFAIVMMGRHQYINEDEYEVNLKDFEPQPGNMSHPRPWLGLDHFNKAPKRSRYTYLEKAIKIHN
Outline: as §1

USP8 = molecular target: T5, USP8 (UniProt P40818)
T5 sequence (whole entry): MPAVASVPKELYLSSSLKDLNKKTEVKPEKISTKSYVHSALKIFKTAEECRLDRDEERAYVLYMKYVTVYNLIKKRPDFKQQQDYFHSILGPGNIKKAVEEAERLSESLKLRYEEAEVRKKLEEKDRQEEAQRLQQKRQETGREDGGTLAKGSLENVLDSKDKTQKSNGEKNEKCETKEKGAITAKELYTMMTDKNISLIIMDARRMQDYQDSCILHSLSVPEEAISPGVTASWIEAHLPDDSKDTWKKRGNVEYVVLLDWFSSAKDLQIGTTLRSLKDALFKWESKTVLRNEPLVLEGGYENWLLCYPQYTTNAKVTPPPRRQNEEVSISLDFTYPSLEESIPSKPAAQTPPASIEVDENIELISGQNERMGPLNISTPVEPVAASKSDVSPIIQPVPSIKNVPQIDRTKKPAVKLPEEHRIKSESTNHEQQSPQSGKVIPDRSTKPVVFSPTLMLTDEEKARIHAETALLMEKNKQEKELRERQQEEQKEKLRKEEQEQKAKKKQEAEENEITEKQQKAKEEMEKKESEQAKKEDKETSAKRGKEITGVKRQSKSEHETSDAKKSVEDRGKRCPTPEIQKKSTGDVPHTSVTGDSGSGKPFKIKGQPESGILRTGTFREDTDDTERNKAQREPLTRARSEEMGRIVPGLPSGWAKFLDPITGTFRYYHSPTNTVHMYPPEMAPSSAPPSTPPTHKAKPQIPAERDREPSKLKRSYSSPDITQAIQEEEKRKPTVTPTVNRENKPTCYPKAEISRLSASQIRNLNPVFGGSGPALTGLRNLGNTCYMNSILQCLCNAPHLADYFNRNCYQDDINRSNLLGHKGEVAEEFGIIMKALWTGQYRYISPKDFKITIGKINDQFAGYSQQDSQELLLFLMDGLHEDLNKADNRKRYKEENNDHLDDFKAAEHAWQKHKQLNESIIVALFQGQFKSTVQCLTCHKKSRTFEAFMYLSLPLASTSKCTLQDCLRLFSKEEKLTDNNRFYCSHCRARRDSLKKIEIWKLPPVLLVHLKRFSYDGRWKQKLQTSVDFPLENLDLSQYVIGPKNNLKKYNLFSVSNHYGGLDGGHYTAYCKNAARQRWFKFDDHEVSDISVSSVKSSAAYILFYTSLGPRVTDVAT
Outline: as §1

USP9X = USP9X (UniProt Q93008)
Outline: as §1

UniProt O00487 = molecular target: UniProt O00487
UniProt O00487, sequence (O00487 whole entry): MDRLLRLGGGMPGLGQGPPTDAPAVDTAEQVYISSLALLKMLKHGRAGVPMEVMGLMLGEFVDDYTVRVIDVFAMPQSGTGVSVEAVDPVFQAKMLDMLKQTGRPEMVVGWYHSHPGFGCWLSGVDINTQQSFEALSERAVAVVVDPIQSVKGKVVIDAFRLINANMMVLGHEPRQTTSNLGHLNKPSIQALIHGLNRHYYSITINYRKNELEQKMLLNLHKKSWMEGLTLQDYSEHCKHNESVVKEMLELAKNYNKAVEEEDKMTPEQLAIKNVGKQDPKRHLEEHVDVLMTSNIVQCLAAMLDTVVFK
Outline: as §1

Measured: log2 ratio of Biotin-Ahx-Ub-VS probe labelling

O=C(CCl)Nc1cccc2ncccc12
inactive: USP42 0.41 | USP46 0.096 | USP47 0.325 | USP48 -0.121 | USP5 0.466 | USP54 -0.107 | USP7 -0.116 | USP8 -0.176 | USP9X -0.112 | UniProt O00487 0.0189
